By inhibition is commonly meant the change of the read-out against control, counted positive when it falls.

In all, about 360,000 compounds went through this assay and about 1,500 (0.42%) were called active. This is one part of a sample in which actives are shown more often than they occur. No stated cut-off is given here; in the data, active means inhibition above about 8.5%; inactive means the rest.

We go through 53 compounds from PubChem BioAssay AID624416 (The Scripps Research Institute Molecular Screening Center, 2012).

This experiment concerns HIV-1 gp120 / PG9 antibody interaction. The experiment is described as follows: small molecules engaging PG9 antibody – biochemical, TR-FRET, primary screen (AID 624416). The following applies: TR-FRET gp120-PG9 antibody binding; at 6.7 µM; hits give high values.
With `CC(=O)Nc1ccc(Nc2nc3c(S(=O)(=O)c4ccc(C)c(C)c4)nnn3c3ccccc23)cc1`, the inhibition is 1.78% (inactive).
With `Cc1nc2cc(NC(=O)CSc3nc4c(C)cccc4cc3C#N)ccc2s1`, the inhibition is 16% (active).
The value for `Cc1ccc(-n2c(SCC(=O)N3CCC(C(=O)O)CC3)nc3ccccc3c2=O)cc1C` was -0.77% (inactive).
For `Cc1ccccc1OCC(=O)Nc1nc(C)c(C(=O)N(C)C)s1`, the inhibition is 0.64% (inactive).
On to `O=C1COc2ccc(C(=O)COC(=O)c3cccnc3Cl)cc2N1`, for which the inhibition is -1.31% (inactive).
Under `Cc1nn(C)cc1C(=O)Nc1ccccc1Br` stands -1.45% (inactive); under `C#CC(C)(C)NC(=O)c1cnc(-c2ccccc2)nc1-c1ccccc1`, -1.56% (inactive); under `COc1ccc(Cl)cc1NC(=O)Cn1nc(-c2ccc(C)cc2)n(C)c1=S`, 11% (active).
As to `CC(C)(C)n1nc(C2CC2)c(Br)c1NC(=O)c1ccccc1F`, the inhibition was 0.97% (inactive).
On to `CC(=O)c1cc(C#N)c(SCC(=O)Nc2nccs2)nc1C`, for which the inhibition was 15.3% (active).
In the case of `COc1ccc(-c2ccccc2C2Cc3nnccc3CN2C(=O)Nc2ccccc2)cc1` (stereo not drawn), the inhibition is -1.16% (inactive).
As to `COC(=O)[C@]12C[C@H](CC(=O)N3CCN(C(=O)C4CC4)CC3)C(=O)N(Cc3ccc4c(c3)OCO4)C1=C[C@H](C(C)(C)C)O[C@@H]2C`, the inhibition is -1.36% (inactive).
Under `Nc1ccc(-c2nnc(-c3ccc(-c4ccccc4)cc3)o2)cc1` stands 9.48% (active); under `COc1ccccc1-c1ccc([C@@H]2C[C@H]3[C@H](CON3C)CN2S(=O)(=O)c2cc(Cl)cc(Cl)c2)cc1`, -0.23% (inactive).
In the case of `COc1ccc(Sc2ccc(NC(=O)c3cccc(Cl)c3)cc2C#N)cc1`, the inhibition was -1.17% (inactive).
With `CC(C)[C@@H](C)/C=C/[C@@H](C)[C@H]1CC[C@@H]2[C@]1(C)CCC1[C@]23C=C[C@]2(C[C@@H](O)CC[C@]12C)N(c1ccc([N+](=O)[O-])cn1)O3` (stereo partly drawn), the inhibition was -1.14% (inactive).
With `Cc1nn(C)cc1CNC(=O)Nc1ccc(Cl)cc1`, the inhibition is -1.07% (inactive).
Regarding `CC(=O)c1cc2c(cc1NC(=O)Cn1nc(-c3ccc(F)cc3)ccc1=O)OCO2`, the inhibition is -0.49% (inactive).
In the case of `C=CCN1C(=O)N(Cc2ccccc2)c2ccccc2S1(=O)=O`, the inhibition was -0.26% (inactive).
As to `Cc1cc(Br)cn2c(Cc3ccccc3C(F)(F)F)c(-c3ccc(C#N)cc3)nc12`, the inhibition was 0.29% (inactive).
Under `COC(=O)C1=C(C)N(Cc2cccc(C(F)(F)F)c2)C(=NCc2cccc(C(F)(F)F)c2)NC1c1ccccc1C(F)(F)F` (stereo not drawn) stands -0.87% (inactive); under `COC(=O)[C@]12C[C@H](CC(=O)NCc3ccc(C)o3)C(=O)N(CCC3=CCCCC3)C1=C[C@H](C(C)(C)C)O[C@@H]2C`, -1.11% (inactive).
On to `COc1ccc(S(=O)(=O)Nc2ccc3c(c2)C(=O)N([C@H](C)CO)C[C@H](C)[C@@H](CN(C)C)OCCCC[C@H](C)O3)cc1`, for which the inhibition was -0.42% (inactive).
Turning to `COC(=O)[C@H](CC(C)C)NS(=O)(=O)c1c(F)cccc1F`, the inhibition is -2.8% (inactive).
`CCOc1ccccc1C(=O)N1CCC[C@@H]1C(=O)N1CCC[C@H]1C(=O)NCc1ccccc1`: the inhibition is 2.14% (inactive).
With `COc1ccc(C2/C(=C(/O)c3ccc4c(c3)CC(C)O4)C(=O)C(=O)N2Cc2ccncc2)cc1` (stereo not drawn), the inhibition was 2.5% (inactive).
Turning to `CCN(CC)S(=O)(=O)c1ccc2[nH]cc(C(=O)NCCc3ccccc3)c(=O)c2c1`, the inhibition is -0.32% (inactive).
`Cc1nc(-c2ccccc2)sc1-c1nc(-c2ccccc2)ncc1S(=O)(=O)c1ccccc1`: the inhibition was 10.9% (active).
On to `COC(=O)Cc1nnn2c1[C@H](C)[C@H](c1ccccc1[N+](=O)[O-])OCC2`, for which the inhibition was 0.5% (inactive).
As to `Cc1ccc2nc(-c3ccc(CN4CCC(n5cc(-c6ccccc6)[nH]c5=O)CC4)cc3)c(-c3ccccc3)nc2c1`, the inhibition is -0.32% (inactive).
For `C=CC[C@]12C[C@@]3(O[C@H](c4ccc(C(F)(F)F)cc4)N=C3C[C@H](c3ccc(OC)cc3)[C@H]1C)N(C1CCN(Cc3ccccc3)CC1)C2=O`, the inhibition is -1.53% (inactive).
On to `C=CCOc1cccc(C2C(C(=O)c3ccc(C)o3)=C(O)C(=O)N2CCCn2ccnc2)c1` (stereo not drawn), for which the inhibition was 11.1% (active).
On to `CC(C)OCCCNC(=O)c1cc(Sc2ccc(F)cc2)nc2ccccc12`, for which the inhibition is 17.2% (active).
As to `Cc1cc(Br)ccc1NC(=O)c1cnc(N2CCN(c3ccccn3)CC2)c2ccccc12`, the inhibition was -0.94% (inactive).
For `COc1ccc(-c2c(C)nn3c(N4CCC(C(=O)N5CCCCC5)CC4)cc(C)nc23)cc1OC`, the inhibition was 30.3% (active).
As for `Fc1cc(F)c2nc(Nc3nc4c(F)cccc4s3)sc2c1`, the inhibition is 12.7% (active).
In the case of `Cc1c(C)n2c(SCC(=O)N3CCCC3)nnc2[nH]c1=O`, the inhibition was -1.7% (inactive).
Under `CC(C)c1ccc(S(=O)(=O)N2CCN(C(=O)CN3C(=O)NC(C)(c4ccccc4)C3=O)CC2)cc1` (stereo not drawn) stands -0.6% (inactive); under `CN1C(=O)C(Br)(Br)CC1c1cccnc1` (stereo not drawn), -0.49% (inactive).
For the compound `O=C(N[C@H](C(=O)N1CCC[C@H]1C(=O)NCCc1ccccc1Cl)c1ccccc1)c1ccccc1`, the inhibition was 1.57% (inactive).
Regarding `CC(=O)N1C[C@@H](CO)[C@@H](N(C)C(=O)C(C)(C)C)C[C@H]1c1ccccc1Br`, the inhibition was 0.03% (inactive).
On to `COC(=O)c1c(-c2ccc(OC)cc2)c2c(c3c4cc(OC)ccc4n(S(=O)(=O)c4ccc(F)cc4)c13)C(=O)N(C)C2`, for which the inhibition was 1.03% (inactive).
As for `CCOC(=O)c1c(C)[nH]c(C(=O)OCC(=O)c2ccc(OC)cc2OC)c1C`, the inhibition was 9.16% (active).
With `CN(C)C(=O)N1CCN(C(=O)[C@@H](Cc2ccccc2)NC(=O)[C@H]2O[C@@H](n3ccc(N)nc3=O)[C@H](O)[C@@H]2O)CC1`, the inhibition is -2.32% (inactive).
Under `CSc1ccc(Oc2cccc3c2S(=O)(=O)N([C@H](C)c2ccccc2)C[C@@H](COCc2ccccc2)O3)cc1C` stands -0.66% (inactive); under `CCCCCCCCN1C(=O)[C@@H](CC(=O)NCc2ccccc2)C[C@@]2(C(=O)OC)C1=C[C@H](C(C)(C)C)O[C@@H]2C`, -0.73% (inactive); under `Cc1ccccc1C(=O)N[C@H](C(=O)N1CCC[C@H]1C(=O)NCc1ccccc1)C(C)C`, -2.77% (inactive).
For the compound `CCCCCCNC(=O)CSc1nccn1Cc1ccccc1`, the inhibition was 0.53% (inactive).
With `C[C@@H](CN1C2=NC[C@@H](Cc3ccccc3)N2C[C@H]1Cc1ccc(O)cc1)NC(=O)CCC1CCCCC1`, the inhibition was -0.86% (inactive).
Consider `CC(C)C[C@H](NC(=O)CC1CCCC1)C(=O)N1CCC[C@H]1C(=O)NCc1ccccc1`, for which the inhibition is -0.84% (inactive).
In the case of `O=C(NCc1ccc2c(c1)OCO2)c1c(O)nc2sccn2c1=O`, the inhibition is -1.43% (inactive).
Regarding `N#Cc1ccc(OCCCN2CCC(C(O)(c3ccccc3)c3ccccc3)CC2)c(F)c1`, the inhibition was 1.27% (inactive).
Under `CCN(CC)CCNC(=O)c1ccc(NS(=O)(=O)c2ccc3c(c2)OCCO3)cc1` stands -1.11% (inactive).
